# Measurements from publication PMC5540273 (PLoS ONE, 2017).
# Where two headings read alike, the source gives them in different places.
# Legend:
# [1] = system: T1, GRK3; conditions: concentration: 1 μM, replicates: in singlicate; n = 1
# T1 construct: gene ADRBK2
# [2] = system: GRK4; conditions: concentration: 1 μM, replicates: in singlicate; n = 1
# [3] = system: GRK7; conditions: concentration: 1 μM, replicates: in singlicate; n = 1
# [4] = system: GSK3A; conditions: concentration: 1 μM, replicates: in singlicate; n = 1
# [5] = system: GSK3B; conditions: n = 1
# [6] = system: T2, HASPIN; conditions: concentration: 1 μM, replicates: in singlicate; n = 1
# T2 construct: gene GSG2
# [7] = system: HCK; conditions: concentration: 1 μM, replicates: in singlicate; n = 1
# [8] = system: HIPK1; conditions: concentration: 1 μM, replicates: in singlicate; n = 1
# [9] = system: HIPK2; conditions: concentration: 1 μM, replicates: in singlicate; n = 1
# [10] = system: HIPK3; conditions: concentration: 1 μM, replicates: in singlicate; n = 1
# [11] = system: HIPK4; conditions: concentration: 1 μM, replicates: in singlicate; n = 1
# [12] = system: HPK1; conditions: concentration: 1 μM, replicates: in singlicate; n = 1
# [13] = system: HUNK; conditions: concentration: 1 μM, replicates: in singlicate; n = 1
# [14] = system: ICK; conditions: concentration: 1 μM, replicates: in singlicate; n = 1
# [15] = system: IGF1R; conditions: concentration: 1 μM, replicates: in singlicate; n = 1
# [16] = system: T3, IKK-alpha; conditions: concentration: 1 μM, replicates: in singlicate; n = 1
# T3 construct: gene CHUK
# [17] = system: T4, IKK-beta; conditions: concentration: 1 μM, replicates: in singlicate; n = 1
# T4 construct: gene IKBKB
# [18] = system: T5, IKK-epsilon; conditions: concentration: 1 μM, replicates: in singlicate; n = 1
# T5 construct: gene IKBKE
# [19] = system: INSRR; conditions: concentration: 1 μM, replicates: in singlicate; n = 1
# [20] = system: INSR; conditions: concentration: 1 μM, replicates: in singlicate; n = 1
# [21] = concentration: 1 μM, replicates: in singlicate
# 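Further: KINOMEscan kinase panel screen.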
smiles,measurement,setting,value
O=C(Nc1n[nH]c2nc(-c3cccs3)c(Br)cc12)C1CCCC1 [SB-743341],%Inh,[1],24%
same,%Inh,[2],33%
same,%Inh,[3],11%
same,%Inh,[4],96.6%
same,%Inh,[5]; 1 µM,81%
same,%Inh,[6],0%
same,%Inh,[7],8%
same,%Inh,[8],20%
same,%Inh,[9],25%
same,%Inh,[10],52%
same,%Inh,[11],4%
same,%Inh,[12],14%
same,%Inh,[13],23%
same,%Inh,[14],65%
same,%Inh,[15],3%
same,%Inh,[16],0%
same,%Inh,[17],0%
same,%Inh,[18],4%
same,%Inh,[19],26%
same,%Inh,[20],2%
COc1ccc(CSc2nnc(-c3ccc4ncsc4c3)o2)cc1C(F)(F)F,%Inh,[1],1%
same,%Inh,[2],18%
same,%Inh,[3],0%
same,%Inh,[4],98.4%
same,%Inh,[5]; 1 µM,89%
same,%Inh,[6],45%
same,%Inh,[7],0%
same,%Inh,[8],38%
same,%Inh,[9],0%
same,%Inh,[10],0%
same,%Inh,[11],0%
same,%Inh,[12],0%
same,%Inh,[13],1%
same,%Inh,[14],0%
same,%Inh,[15],0%
same,%Inh,[16],0%
same,%Inh,[17],0%
same,%Inh,[18],0%
same,%Inh,[19],1%
same,%Inh,[20],0%
Cc1ccc(NC(=O)Nc2ccc(Cl)cc2)cc1-c1ccc(C(=O)Nc2ccncc2)cc1 [GSK1398472],%Inh,[1],17%
same,%Inh,[2],25%
same,%Inh,[3],0%
same,%Inh,[4],0%
same,%Inh,[5]; [21],7%
same,%Inh,[6],0%
same,%Inh,[7],0%
same,%Inh,[8],0%
same,%Inh,[9],0%
same,%Inh,[10],5%
same,%Inh,[11],0%
same,%Inh,[12],43%
same,%Inh,[13],23%
same,%Inh,[14],17%
same,%Inh,[15],6%
same,%Inh,[16],0%
same,%Inh,[17],8%
same,%Inh,[18],5%
same,%Inh,[19],0%
same,%Inh,[20],0%
Nc1nccc(-c2c(-c3ccc(F)cc3)ncn2C2CCN(Cc3ccccc3)CC2)n1 [SB-219980],%Inh,[1],6%
same,%Inh,[2],0%
same,%Inh,[3],6%
same,%Inh,[4],16%
same,%Inh,[5]; [21],11%
same,%Inh,[6],0%
same,%Inh,[7],9%
same,%Inh,[8],0%
same,%Inh,[9],0%
same,%Inh,[10],0%
same,%Inh,[11],0%
same,%Inh,[12],11%
same,%Inh,[13],37%
same,%Inh,[14],1%
same,%Inh,[15],0%
same,%Inh,[16],0%
same,%Inh,[17],0%
same,%Inh,[18],5%
same,%Inh,[19],1%
same,%Inh,[20],0%
COc1ccc(Nc2nccc(NCCNC(=O)Nc3cc(C)ccc3C)n2)cc1 [GSK1379899],%Inh,[1],0%
same,%Inh,[2],12%
same,%Inh,[3],0%
same,%Inh,[4],0%
same,%Inh,[5]; [21],0%
same,%Inh,[6],0%
same,%Inh,[7],78%
same,%Inh,[8],0%
same,%Inh,[9],0%
same,%Inh,[10],0%
same,%Inh,[11],0%
same,%Inh,[12],40%
same,%Inh,[13],0%
same,%Inh,[14],18%
same,%Inh,[15],7%
same,%Inh,[16],8%
same,%Inh,[17],9%
same,%Inh,[18],1%
same,%Inh,[19],0%
same,%Inh,[20],0%
Cc1ccccc1-c1cc(-c2c[nH]nc2-c2ccccn2)ccn1 [GW680061],%Inh,[1],37%
same,%Inh,[2],0%
same,%Inh,[3],0%
same,%Inh,[4],0%
same,%Inh,[5]; [21],1%
same,%Inh,[6],0%
same,%Inh,[7],0%
same,%Inh,[8],4%
same,%Inh,[9],0%
same,%Inh,[10],10%
same,%Inh,[11],0%
same,%Inh,[12],32%
same,%Inh,[13],27%
same,%Inh,[14],0%
same,%Inh,[15],2%
same,%Inh,[16],46%
same,%Inh,[17],38%
same,%Inh,[18],0%
same,%Inh,[19],0%
same,%Inh,[20],28%
COc1ccc(Nc2nccc(N3CCC(NC(=O)C(C)c4ccc(Cl)cc4)CC3)n2)cc1 (stereo not shown) [GSK1379812],%Inh,[1],8%
same,%Inh,[2],0%
same,%Inh,[3],0%
same,%Inh,[4],16%
same,%Inh,[5]; [21],8%
same,%Inh,[6],0%
same,%Inh,[7],0%
same,%Inh,[8],0%
same,%Inh,[9],0%
same,%Inh,[10],15%
same,%Inh,[11],0%
same,%Inh,[12],39%
same,%Inh,[13],10%
same,%Inh,[14],0%
same,%Inh,[15],0%
same,%Inh,[16],0%
same,%Inh,[17],0%
same,%Inh,[18],100%
same,%Inh,[19],0%
same,%Inh,[20],15%
COc1ccc(Nc2nccc(-c3ccc(NC(=O)c4cc5cc(F)ccc5[nH]4)cc3)n2)cc1 [GSK1229496],%Inh,[1],22%
same,%Inh,[2],0%
same,%Inh,[3],0%
same,%Inh,[4],0%
same,%Inh,[5]; [21],0%
same,%Inh,[6],41%
same,%Inh,[7],0%
same,%Inh,[8],0%
same,%Inh,[9],0%
same,%Inh,[10],0%
same,%Inh,[11],0%
same,%Inh,[12],38%
same,%Inh,[13],0%
same,%Inh,[14],0%
same,%Inh,[15],0%
same,%Inh,[16],0%
same,%Inh,[17],0%
same,%Inh,[18],8%
same,%Inh,[19],0%
same,%Inh,[20],0%
O=c1cc(N2CCOCC2)nc2n(Cc3cccc(Cl)c3Cl)c3ccccc3n12 [GSK2299009],%Inh,[1],0%
same,%Inh,[2],25%
same,%Inh,[3],0%
same,%Inh,[4],5%
same,%Inh,[5]; [21],14%
same,%Inh,[6],0%
same,%Inh,[7],0%
same,%Inh,[8],9%
same,%Inh,[9],0%
same,%Inh,[10],19%
same,%Inh,[11],0%
same,%Inh,[12],19%
same,%Inh,[13],0%
same,%Inh,[14],14%
same,%Inh,[15],5%
same,%Inh,[16],0%
same,%Inh,[17],0%
same,%Inh,[18],37%
same,%Inh,[19],7%
same,%Inh,[20],0%
COc1ccc(Nc2nccc(N3CCC(NC(=O)C(C)c4ccc(Cl)cc4)C3)n2)cc1 (stereo not shown) [GSK1379735],%Inh,[1],20%
same,%Inh,[2],31%
same,%Inh,[3],0%
same,%Inh,[4],34%
same,%Inh,[5]; [21],0%
same,%Inh,[6],13%
same,%Inh,[7],0%
same,%Inh,[8],0%
same,%Inh,[9],0%
same,%Inh,[10],4%
same,%Inh,[11],9%
same,%Inh,[12],51%
same,%Inh,[13],0%
same,%Inh,[14],18%
same,%Inh,[15],0%
same,%Inh,[16],0%
same,%Inh,[17],0%
same,%Inh,[18],0%
same,%Inh,[19],28%
same,%Inh,[20],11%
FC(F)(F)c1ccccc1-c1cc(-c2c[nH]nc2-c2ccccn2)ccn1 [GW679396],%Inh,[1],14%
same,%Inh,[2],0%
same,%Inh,[3],0%
same,%Inh,[4],2%
same,%Inh,[5]; [21],12%
same,%Inh,[6],0%
same,%Inh,[7],0%
same,%Inh,[8],0%
same,%Inh,[9],0%
same,%Inh,[10],17%
same,%Inh,[11],0%
same,%Inh,[12],0%
same,%Inh,[13],0%
same,%Inh,[14],3%
same,%Inh,[15],0%
same,%Inh,[16],0%
same,%Inh,[17],0%
same,%Inh,[18],100%
same,%Inh,[19],0%
same,%Inh,[20],0%
